This note sets out measurements from PubChem BioAssay (NCATS).

Experiment [1] deals with MCC-26. In words: qHTS assay to identify novel small-molecules to repurpose for Merkel cell carcinoma treatment (AID 1296009). Further: nearly all actives have a fitted effect of over 60% in size. The settings on record: MCC and control cell lines, CellTiter-Glo viability, 72 h; series mostly up to 46 µM. The procedure, abridged: (§1)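 After compound transfer in DMSO, plates were kept 72 hr at 37 degree celsius. Luminescent ATP signal from CellTiter-Glo served as viability measure, normalized against DMSO and no-cell controls.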
On the technique in general: In qHTS, concentration-response curves come from the screen itself.

In experiment [2] the test system is MKL-1. The description is as above. The settings on record: MCC and control cell lines, CellTiter-Glo viability, 72 h; series mostly up to 46 µM. In outline: as §1
For orientation: In ATP-based viability assays light output follows the ATP content of the culture.

Experiment [3] concerns NIH3T3. The experiment is described as above. The settings on record: MCC and control cell lines, CellTiter-Glo viability, 72 h; at 44.8 µM (top of the series) unless noted. The procedure, abridged: as §1
Experiment [4] concerns UISO. The description is as above. The settings on record: MCC and control cell lines, CellTiter-Glo viability, 72 h; series mostly up to 46 µM. In outline:
as §1

Experiment [5] concerns C33A. In words: Primary qHTS to identify gynecologic anti-cancer compounds using libraries of approved drugs and bioactive compounds (AID 1345084). Further: nearly all actives have a fitted effect of over 55% in size. The settings on record: Gynecologic cancer cell panel viability, ATPlite luminescence, 48 h; series mostly up to 57.5 µM. In outline:
(§2)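 Cells, 1,000 per well, were allowed to settle for 16 h at 37 C before compound addition. Five concentrations were tested for 48 h, and viability was read by ATPlite luminescence after 15 min at room temperature.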

The test system of experiment [6] is CASKI. Described as above. The settings on record: Gynecologic cancer cell panel viability, ATPlite luminescence, 48 h; series mostly up to 57.5 µM. In outline:
as §2

Experiment [7] concerns Es-2. The description is as above. The settings on record: Gynecologic cancer cell panel viability, ATPlite luminescence, 48 h; series mostly up to 57.5 µM. The procedure, abridged: as §2
The subject of experiment [8] is MKL-2. The experiment in a line: qHTS assay to identify novel small-molecules to repurpose for Merkel cell carcinoma treatment (AID 1296009). Further: nearly all actives have a fitted effect of over 60% in size. The settings on record: MCC and control cell lines, CellTiter-Glo viability, 72 h; series mostly up to 46 µM. In outline:
as §1

Experiment [9] concerns WaGa. The description is as above. The settings on record: MCC and control cell lines, CellTiter-Glo viability, 72 h; series mostly up to 46 µM. In outline:
as §1

Experiment [10] concerns CAOV3. In words: Primary qHTS to identify gynecologic anti-cancer compounds using libraries of approved drugs and bioactive compounds (AID 1345084). Further: nearly all actives have a fitted effect of over 55% in size. The settings on record: Gynecologic cancer cell panel viability, ATPlite luminescence, 48 h; series mostly up to 57.5 µM. The procedure, abridged: as §2

Results filed as inconclusive are left out. Calls of active or inactive are those of the source. The call rests on the fitted dose curve; in most records, active means well fitted curve in the direction sought with a large enough effect; inconclusive means small, poorly fitted or top-dose-only effect, or another doubt; inactive means no such curve, though single readings can be large; an effect the other way counts as inactive or inconclusive.
Potency means the concentration at half of the fitted maximal effect.

`CN1CCN(c2ccc([N+](=O)[O-])c3no[n+]([O-])c23)CC1`: the Potency entry in experiment [1], in [2], in experiment [4], in experiment [5], in experiment [6] and in experiment [7] was “inactive” throughout. The call in experiment [3] was inactive.

For the compound `COC[C@H]1OC(=O)c2coc3c2[C@@]1(C)C1=C(C3=O)[C@@H]2CC[C@H](O)[C@@]2(C)C[C@@H]1OC(C)=O`, in [1], the Potency result was “inactive”. For the same compound, the figures for the Potency in experiment [8] and in experiment [9] were 8.33 µM (active) and 10.5 µM (active), respectively.

Take `CCCCOC(=O)c1ccccc1C(=O)OCc1ccccc1`: the Potency result in experiment [1], in [2], in experiment [8], in experiment [4], in experiment [9] and in experiment [5] was “inactive” in each case. The Potency result in experiment [6] and in experiment [7] was “inactive” each time.

Turning to `C=CCON=C(C[C@H]1O[C@@H]2O[C@]3(C)CC[C@@H]4[C@H](C)CC[C@@H]([C@H]1C)[C@@]24OO3)[C@H]1O[C@@H]2O[C@]3(C)CC[C@H]4[C@H](C)CC[C@@H]([C@@H]1C)[C@@]24OO3`, in experiment [1], the Potency result was “inactive”. In addition, the Potency is 1.18 µM (active) in experiment [2] and 1.05 µM (active) in experiment [9].

Turning to `CC(Cc1ccc(O)cc1)NCC(O)c1cc(O)cc(O)c1` (stereo unspecified), the Potency result in experiment [1], in [2], in experiment [8], in experiment [4], in experiment [9] and in [10] was “inactive” throughout. The Potency entry in experiment [6] and in [7] was “inactive” in each case.

Regarding `CO/C=C(/C(=O)OC)c1ccccc1Oc1cc(Oc2ccccc2C#N)ncn1`, the Potency result in experiment [1] is “inactive”. Further, the Potency in experiment [8] is 13.7 µM (active); in experiment [7] it was 31.6 µM (active).

Regarding `CC1(C)CC/C(=C/c2ccc(Cl)cc2)C1(O)Cn1cncn1` (stereo unspecified), the Potency result in experiment [1], in experiment [2], in experiment [8], in experiment [4], in [5] and in experiment [10] was “inactive” each time. For the same compound, the Potency result in experiment [6] and in [7] was “inactive” in each case.

With `CC1(N2CCC(n3c([C@@H]4CCCNC4)nc4ccccc43)CC2)CCCCCCC1`, the Potency result in experiment [1] was “inactive”. For the same compound, the Potency was 23.5 µM (active) in experiment [2], 13.2 µM (active) in [8], 8.91 µM (active) in experiment [10] and 22.4 µM (active) in experiment [7].

As to `COCCOCCO`, the Potency result in experiment [1], in experiment [2], in experiment [8], in [4], in experiment [9] and in experiment [5] was “inactive” in each case. In addition, the Potency result in experiment [6] and in [7] was “inactive” throughout.

As to `O=c1[nH]c2ccc(Cl)cc2c(N[C@@H]2CN3CCC2CC3)c1-c1nc2ccccc2[nH]1`, the Potency is 7.43 µM (active) in [1]; 0.743 µM (active) in experiment [2]; 2.64 µM (active) in [8]; 5.9 µM (active) in [4]; 1.48 µM (active) in [9]; 10 µM (active) in experiment [6]. Moreover, the Potency in [7] was 0.447 µM (active). In addition, the Potency result in experiment [5] is “inactive”.

Take `CC(O)=C(C#N)C(=O)Nc1cc(Br)ccc1Br`: the Potency entry in experiment [1], in experiment [2], in [4] and in experiment [9] was “inactive” in each case.

`CC(=O)[O][Hg][c]1ccccc1`: the Potency in [1] is 2.66 µM (active); in [8], 0.106 µM (active); in [4], 0.841 µM (active); in experiment [9], 0.473 µM (active); in experiment [5], 5.62 µM (active); in experiment [6], 4.47 µM (active). For the same compound, the Potency in experiment [7] was 6.31 µM (active).

On to `CC[C@@H]1[C@@H](C)O[C@@](O)([C@@H](C)[C@H](O)[C@H](C)[C@H]2OC(=O)C=CC=C[C@@H](C)[C@@H]([C@@H](C)[C@@H](O)[C@H](C)[C@@]3(O)C[C@H](O[C@H]4C[C@H](O)[C@H](O)[C@H](C)O4)[C@H](CC)[C@@H](C)O3)OC(=O)C=CC=C[C@@H]2C)C[C@H]1O[C@H]1C[C@H](O)[C@H](O)[C@H](C)O1`, for which the Potency in experiment [1] was 8.33 µM (active); in experiment [2], 14.8 µM (active); in experiment [4], 8.33 µM (active); in [9], 2.64 µM (active).

For `NC1=NC(=O)N2CC12` (stereo unspecified), the Potency result in [1] and in experiment [2] was “inactive” throughout. Further, the compound was called inactive in experiment [3].

On to `CC(C)NCC(O)c1ccc([N+](=O)[O-])cc1` (stereo unspecified), for which the Potency result in [1], in experiment [2], in experiment [8], in experiment [4], in experiment [9] and in experiment [5] was “inactive” in each case. Moreover, the Potency result in [6] and in experiment [7] was “inactive” in each case.

Take `C=C1C[C@H]2[C@H]3CCC(=O)[C@@]3(C)CC[C@@H]2[C@@]2(C)C=CC(=O)C=C12`: the Potency result in [1], in experiment [2] and in [4] was “inactive” each time.

`CC(C)(C)NC[C@H](O)c1ccc(O)cc1Cl`: the Potency entry in [1], in experiment [2], in experiment [8], in experiment [4], in experiment [9] and in experiment [6] was “inactive” each time. Also, the Potency result in experiment [7] is “inactive”.

With `CCN1CCN(C(=O)Cc2ccc(Nc3ncc(F)c(Nc4ccc(C(=O)Nc5ccccc5Cl)cc4)n3)cc2)CC1`, the Potency result in experiment [1], in experiment [5] and in experiment [6] was “inactive” each time. In addition, in experiment [8], the Potency was 9.35 µM (active).

As to `Nc1ccc(Sc2ccc(N)cc2)cc1`, the Potency result in experiment [1], in [2], in experiment [8], in experiment [4], in experiment [9] and in experiment [5] was “inactive” in each case. The Potency entry in experiment [6] and in experiment [7] was “inactive” each time.

`O=S(=O)(O)C(F)(F)C(F)(F)C(F)(F)C(F)(F)C(F)(F)C(F)(F)C(F)(F)C(F)(F)F`: the Potency result in experiment [1], in [2], in experiment [4], in experiment [5], in experiment [6] and in experiment [7] was “inactive” in each case. The outcome in [3] was “inactive [at 92 µM]”.

In the case of `CCCN1CCO[C@@H]2c3cc(O)ccc3OC[C@@H]21`, the Potency entry in experiment [1], in experiment [2] and in experiment [4] was “inactive” in each case.

Turning to `CCCCCC[C@H]1C(=O)O[C@H](C)[C@H](NC(=O)c2cccc(NC=O)c2O)C(=O)O[C@@H](C)[C@@H]1OC(=O)CC(C)C`, in experiment [1], the Potency result is “inactive”. Also, the Potency in [8] is 4.69 µM (active).

Turning to `O=[N+]([O-])/N=C1\NCCN1Cc1ccc(Cl)nc1`, the Potency entry in experiment [1], in [2], in experiment [8], in [4], in experiment [9] and in [5] was “inactive” each time. The Potency result in experiment [6] and in [7] was “inactive” each time.

Regarding `Cc1[nH]nc2ccc(-c3cncc(OC[C@@H](N)Cc4c[nH]c5ccccc45)c3)cc12`, the Potency is 3.72 µM (active) in experiment [1]; 3.72 µM (active) in experiment [8]; 0.235 µM (active) in experiment [4]; 0.833 µM (active) in [9]; 0.316 µM (active) in experiment [5]; 2.82 µM (active) in experiment [6]. Further, the Potency in experiment [7] was 1.78 µM (active).

As to `CCO/N=C(\CC)C1=C(O)CC(c2c(C)cc(C)cc2C)CC1=O` (stereo unspecified), the Potency entry in experiment [1], in [2], in experiment [4], in experiment [5], in experiment [10] and in [6] was “inactive” throughout. In addition, in experiment [7], the Potency result is “inactive”.

`O=S(=O)(c1ccc(Cl)cc1)c1ccc(Cl)cc1`: the Potency result in experiment [1], in experiment [2], in experiment [4], in experiment [5], in experiment [6] and in experiment [7] was “inactive” throughout.

As for `S=C(SSC(=S)N1CCCCC1)N1CCCCC1`, the Potency in experiment [1] was 0.133 µM (active); in [2], 0.133 µM (active); in experiment [8], 0.0944 µM (active); in experiment [4], 0.0944 µM (active). For the same compound, in experiment [6], the Potency entry is “inactive”.

For the compound `C=C[C@@H]1CN2CCC1C[C@@H]2[C@@H](O)c1ccnc2ccccc12` (stereo partly specified), the Potency result in experiment [1], in experiment [2], in experiment [8] and in experiment [9] was “inactive” throughout.

Consider `CN[C@@H](C)[C@H](O)c1ccccc1`, for which the Potency result in experiment [1], in experiment [2], in experiment [8], in experiment [4], in [9] and in experiment [5] was “inactive” each time. For the same compound, the Potency result in experiment [6] and in experiment [7] was “inactive” each time.
